Inconclusive results are not listed. Entries that show only a call come without a potency. A number with no mark means an inactive call. Activity calls are given as the source filed them. The call rests on the fitted dose curve; in most records, active means well fitted inhibition curve with a large enough effect in the signal ratio in the repeat runs (not every such curve was filed as active); inconclusive means weak or mixed curves, or effect the other way; inactive means flat fitted curve, though single readings scatter; the % refers to the signal ratio.

Consider 40 compounds from PubChem BioAssay (Tox21).

A short description of this assay: cAMP Responsive Elements (CRE) small molecule antagonists, cell-based qHTS assay (AID 1963591). The note with it: CRE-bla HEK293T, beta-lactamase FRET ratio; series mostly up to 92.4 µM. An excerpt:
U.S. Tox21 Program National Center for Advancing Translational Sciences [NCATS] Division of Preclinical Innovation [DPI] U.S. Environmental Protection Agency [EPA] National Institutes of Environmental Health Sciences [NIEHS] National Toxicology Program [NTP] U.S. Food and Drug Administration [FDA] Tox21 Assay Overview: CREB (cyclic-AMP Responsive Element Binding Protein) is a cellular transcription factor. It binds to certain DNA sequences called cAMP Responsive Elements (CRE) and regulates the transcription of the genes. […] This cell line can be used to find agonists/antagonists of the cyclic AMP signaling pathway. The activation of the report gene under culture conditions can be detected by fluorescence intensity. This cell line has been used to screen the Tox21 10K compound library to […].
Tox21 Assay Protocol Summary: CRE-bla Hek 293T cells were suspended in assay medium (DMEM containing 10% dialyzed FBS, 0.1 mM NEAA, 1 mM sodium pyruvate and 25 mM HEPES) and dispensed at 2,000 cells/4 uL /well into 1536-well black wall/clear bottom plates using a Multidrop Combi (ThermoFisher Scientific, Waltham, MA) dispenser. After the assay plates were incubated at 37 C/5% CO2 for 18 hrs, 23 nL of compounds dissolved in DMSO, positive controls or DMSO only was transferred to the assay plate by a pintool workstation (Kalypsys, San Diego, CA), followed by addition of 1 […] uL of 1.25uM NKH477 (0.25 uM as final concentration) in assay medium using a Flying Reagent Dispenser (Aurora Discovery, San Diego, CA). The plates were incubated at 37 C and 5% CO2 for 3 hrs. Then 1 uL of LiveBLAzer B/G FRET substrate (Invitrogen, Carlsbad, CA) was added to each well using Bioraptr Flying Reagent Dispenser (FRD, Aurora Discovery, San Diego, CA). The plates were incubated at room temperature for 2 h.
For orientation: Quantitative high-throughput screening tests each substance at several concentrations.
With `CC[N+](=O)[O-]`, the Potency result is “inactive”.
In the case of `CNC(=O)Oc1c(C(C)(C)C)cc(C)cc1C(C)(C)C`, the Potency entry is “inactive”.
Turning to `O=C(O)C(Cl)(Cl)Br`, the Potency entry is “inactive”.
For `COc1cccc(C=O)c1`, the Potency entry was “inactive”.
Consider `COCC(=O)N(c1c(C)cccc1C)[C@H](C)C(=O)OC`, for which the Potency entry was “inactive”.
Same read-out and setting: then `Cc1cc(O)ccc1Cl`, with “inactive”; and `CCOC(=O)Nc1cccc(OC(=O)Nc2ccccc2)c1`, with “inactive”; and `C=C(C)C#N`, with “inactive”.
Same read-out and setting: the value for `N#CC(c1ccccc1)c1ccccc1` was “inactive”; that for `CCOC(=O)CC(SP(=S)(OC)OC)C(=O)OCC` (stereo not given) was “inactive”; that for `Oc1ccc(Cl)c(Cl)c1` was “inactive”.
Regarding `O=C(O)C(F)(F)C(F)(F)C(F)(F)C(F)(F)C(F)(F)C(F)(F)C(F)(F)F`, the Potency entry is “inactive”.
As for `O=C(O)CCCc1ccc(N(CCCl)CCCl)cc1`, the Potency entry was “inactive”.
On to `C[N+](C)(C)CC(=O)O`, for which the Potency entry is “inactive”.
As to `ClC1=C(Cl)[C@]2(Cl)[C@@H]3[C@@H](Cl)[C@H](Cl)C[C@@H]3[C@@]1(Cl)C2(Cl)Cl`, the Potency entry was “inactive”.
As for `CO[C@@H]1[C@H](OC(=O)NC(=O)CCl)CC[C@]2(CO2)[C@H]1[C@@]1(C)O[C@@H]1CC=C(C)C`, the activity change, negative = inhibition is -7.46% [at 18.9 µM].
Consider `COc1cc(OC)nc(NC(=O)NS(=O)(=O)c2ncccc2C(=O)N(C)C)n1`, for which the Potency entry is “inactive”.
Regarding `CC1(C)[C@H](C(=O)O[C@H](C#N)c2cccc(Oc3ccccc3)c2)[C@@H]1C=C(Br)Br`, the Potency entry was “inactive”.
On the same count and under the same terms, the value for `CCOP(=S)(OCC)O/N=C(\C#N)c1ccccc1` was “inactive”.
For `CN(C)C(=O)Nc1ccc(Cl)cc1`, the Potency entry is “inactive”.
On to `CN(C)NC(=O)CCC(=O)O`, for which the Potency entry was “inactive”.
Turning to `CC(C)(C)OOC(=O)c1ccccc1`, the Potency entry is “inactive”.
Same read-out and setting: then `COC(C)(C)C`, with “inactive”.
For `Cl/C=C/CCl`, the Potency result is “inactive”.
For the compound `CC(C)(C1CCC(O)CC1)C1CCC(O)CC1` (stereo not given), the Potency entry is “inactive”.
The same measure, in the same setting: the value for `CC1CN1` (stereo not given) was “inactive”; that for `NNC(=S)NN` was “inactive”.
`ClC(Cl)c1ccccc1`: the Potency result is “inactive”.
As for `CCN(CC)C(=O)C(C)Oc1cccc2ccccc12` (stereo not given), the Potency entry is “inactive”.
For `OCC1CO1` (stereo not given), the Potency result is “inactive”.
The same measure, in the same setting: the value for `COc1c(C(C)(C)C)cc([N+](=O)[O-])c(C)c1[N+](=O)[O-]` was “inactive”; that for `CCC(C)c1cc([N+](=O)[O-])cc([N+](=O)[O-])c1O` (stereo not given) was “inactive”.
On the same count and under the same terms, the value for `CCCCOC(=O)c1ccccc1C(=O)OCc1ccccc1` was “inactive”; that for `O=C(CCl)c1ccccc1` was “inactive”; that for `Nc1c(Oc2ccccc2)cc(O)c2c1C(=O)c1ccccc1C2=O` was “inactive”.
Turning to `O=C(O)c1ccc(=O)[nH]c1`, the Potency result was “inactive”.
Take `N#Cc1cc([N+](=O)[O-])ccc1N`: the Potency entry is “inactive”.
For the compound `O=c1nc(O)n(Cl)c(=O)n1Cl`, the Potency entry is “inactive”.
For the compound `Oc1ccccc1Cl`, the Potency entry is “inactive”.
Consider `CC(C)c1cccc(C(C)C)c1O`, for which the Potency entry was “inactive”.
